TRPV1 agonist: activates the human vanilloid receptor TRPV1 | activation, % at 8.33 µM | 320,000 tested, 0.19% active | TRPV1-expressing cells, Fluo-8 calcium influx, agonist mode | AID 540275; in the data active means activation above about 80%; inconclusive means between about 30% and that limit
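TRPV1-expressing cells were cultured overnight at 35.5C and loaded with Fluo-8 calcium dye for 40 to 90 min at room temperature. After a 10 s baseline, compound was added and calcium influx was read kinetically for 3 min (ex 480/em 520 nm).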
uPA surface inh: inhibitors of cell surface uPA generation; 330,000 tested, 0.31% active; AID 540303; Potency, µM (top dose mostly 38.3 µM), usual class: inhibitors; cell surface uPA generation assay, qHTS; active means well fitted inhibition curve with a large enough effect; inconclusive means small, poorly fitted or top-dose-only effect; inactive means no such curve, though single readings can be large or run the other way; tested in mouse RAW 264.7 cells; further: nearly all actives have a fitted effect of over 55% in size
VP16 counter: inhibits Gal4-VP16 luciferase reporter, ROR gamma counter-screen; 310,000 tested, 3.5% active; Potency, µM (highest dose often 53.6 µM), actives largely listed as inhibitors; Drosophila S2 Gal4-VP16 UAS-luciferase, luminescence, 20 h;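 further: Gal4-VP16 expression switched on by copper sulfate through the metallothionein promoter; nearly all actives have a fitted effect of over 50% in size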
TRPV1 potentiator: enhances activation of the human vanilloid receptor TRPV1; Q8NER1; TRPV1-expressing cells, Fluo-8 calcium influx, capsaicin EC20 potentiation; potentiation, % at 8.33 µM; 320,000 tested, 0.02% active; AID 540277; in the data active means potentiation above about 80%; inconclusive means between about 30% and that limit
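Fluo-8 calcium influx in TRPV1-expressing cells, kinetic read (ex 480/em 520 nm). Compound added and read 3 min for agonist activity, followed by capsaicin at EC20 final and 2 min further read for enhancement.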
RORg inh: blocks mouse ROR gamma transcriptional activity. P51450. Potency, µM (highest dose often 53.6 µM), actives largely listed as inhibitors. Drosophila S2 Gal4-RORgamma UAS-luciferase reporter, 20 h. 310,000 tested, 5.4% active; further: nearly all actives have a fitted effect of over 60% in size
Target sequence (P51450 whole entry, looked up, the tested form may be a part): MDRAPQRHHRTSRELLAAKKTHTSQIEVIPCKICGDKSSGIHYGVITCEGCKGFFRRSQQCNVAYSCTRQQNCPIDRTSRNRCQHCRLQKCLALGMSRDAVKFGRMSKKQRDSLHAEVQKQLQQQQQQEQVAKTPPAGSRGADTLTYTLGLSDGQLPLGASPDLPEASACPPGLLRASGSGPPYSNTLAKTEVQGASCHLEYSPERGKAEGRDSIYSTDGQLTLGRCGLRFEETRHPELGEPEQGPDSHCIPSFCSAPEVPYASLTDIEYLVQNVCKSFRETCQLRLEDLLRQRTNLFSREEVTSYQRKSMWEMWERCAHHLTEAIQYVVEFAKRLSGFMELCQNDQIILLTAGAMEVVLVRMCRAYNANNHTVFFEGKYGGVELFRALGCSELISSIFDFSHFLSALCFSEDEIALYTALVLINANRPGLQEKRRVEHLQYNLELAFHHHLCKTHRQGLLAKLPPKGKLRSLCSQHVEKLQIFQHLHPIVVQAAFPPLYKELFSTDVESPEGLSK
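A Gal4/UAS one-hybrid system in insect cells: metallothionein-promoter Gal4–ROR gamma fusion plus Photinus luciferase reporter. Copper sulfate 700 uM final, 20 hr ambient incubation, luminescent detection after 10 min with reagent.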
A number is an active result; [ ] = dose if it differs, or a comment. Most compounds without a hit are left out; they make up all but 5.8% or so of the library. Unless noted, the call rests on the fitted dose curve; in most records, active means well fitted curve in the direction sought with a large enough effect; inconclusive means small, poorly fitted or top-dose-only effect, or another doubt; inactive means no such curve, though single readings can be large; an effect the other way counts as inactive or inconclusive.

N#Cc1ccc2c(c1)C[C@]1(CCCCN3C(=O)c4ccccc4C3=O)Oc3c(c(=O)oc4ccccc34)C2O1 was read as TRPV1 agonist inactive, VP16 counter inactive[10 µM], TRPV1 potentiator inactive and RORg inh inactive[10 µM].
COc1ccc(/C(C)=N/Nc2nc(C)c(C(C)=O)s2)cc1 was read as TRPV1 agonist inactive, uPA surface inh inactive and TRPV1 potentiator inactive.
For CC(C)(C)c1cc(C(=O)N/N=C/c2ccc(F)cc2)n(-c2ccccc2)n1 the results were TRPV1 agonist inactive, uPA surface inh inactive, VP16 counter inactive[0.365 µM], TRPV1 potentiator inactive and RORg inh inactive.
Screening Cn1c(C(=O)NN)cc2cc(OCc3ccccc3)ccc21 returned uPA surface inh inactive.
CCCCCCN(C(=O)CCl)c1ccccc1 was read as TRPV1 agonist inactive, uPA surface inh 2.51µM, VP16 counter inconclusive, TRPV1 potentiator inactive and RORg inh inconclusive.
`C[C@@H]1CCC[C@]2(C)CCCC[C@@]12O` gave VP16 counter inactive and RORg inh inactive.
`O=C(O)COc1cccc2c1CCC=C2CCO/N=C(\c1ccccc1)c1cccnc1` gave VP16 counter inactive and RORg inh inactive.
For COc1ccc(N2Cc3cccc(C(=O)N4CCN(C(=O)c5ccco5)CC4)c3C2=O)cc1 the results were uPA surface inh inactive, VP16 counter inactive and RORg inh inactive.
Screening Cc1nn(CCC(=O)NNC(=S)NCC(C)C)c(C)c1Br returned TRPV1 agonist inactive, VP16 counter 1.41µM, TRPV1 potentiator inactive and RORg inh 0.708µM.
For O=C(CCN1CCN(c2ccccc2)CC1)NNC(=S)Nc1ccccc1Cl the results were TRPV1 agonist inactive, uPA surface inh inactive, VP16 counter inactive, TRPV1 potentiator inactive and RORg inh 8.9µM.
Screening CCCNC(=S)NNC(=O)c1cc(-c2cccnc2)nc2ccccc12 returned TRPV1 agonist inactive, uPA surface inh inactive, VP16 counter inactive, TRPV1 potentiator inactive and RORg inh inconclusive.
`O=C(Nc1nc(-c2ccccn2)cs1)C1CC1` gave TRPV1 agonist inactive, uPA surface inh inactive, VP16 counter inconclusive, TRPV1 potentiator inactive and RORg inh 16µM.
`O=[N+]([O-])c1cc(N(CCO)CCO)ccc1NCCO` gave VP16 counter inactive and RORg inh inactive.
Screening COc1ccc(/C=C/c2ccncc2)cc1OC returned TRPV1 agonist inactive, uPA surface inh inactive, VP16 counter inactive, TRPV1 potentiator inactive and RORg inh inactive.
CCNC(=S)NNC(=O)c1cc(C)nc2ccccc12 was read as TRPV1 agonist inactive, uPA surface inh inactive, VP16 counter inconclusive, TRPV1 potentiator inactive and RORg inh inconclusive.
Screening CC(=O)c1cccc(N=Cc2c(O)ccc3ccccc23)c1 returned TRPV1 agonist inactive, uPA surface inh inactive, VP16 counter inactive, TRPV1 potentiator inactive and RORg inh inactive.
`CCc1c(C)nc2ncnn2c1NCCc1ccc(Cl)cc1` gave TRPV1 agonist inconclusive, uPA surface inh inactive, VP16 counter 11.2µM, TRPV1 potentiator inactive and RORg inh inconclusive.
For Oc1c(N=Nc2ccccn2)ccc2ccccc12 the results were TRPV1 agonist inactive, uPA surface inh inactive, VP16 counter inactive, TRPV1 potentiator inactive and RORg inh 0.11µM.
Screening CC(/C=C/c1ccccc1)=N\NC(=O)c1ccc(Br)cc1 returned TRPV1 agonist inactive, uPA surface inh inactive, VP16 counter 0.89µM, TRPV1 potentiator inactive and RORg inh 0.5µM.
For O=C(Cn1nnc(-c2ccc(N3CCOCC3)cc2)n1)N1CCOCC1 the results were TRPV1 agonist inactive, uPA surface inh 4.5µM, VP16 counter inconclusive, TRPV1 potentiator inactive and RORg inh inconclusive.
CCCCNc1c(-c2ccc(OC)c(SC3CCCCC3)c2)nc2cc(C)ccn12 was read as TRPV1 agonist 88, uPA surface inh inconclusive and TRPV1 potentiator inactive.
Cc1cccc(C(=O)NNC(=O)CSc2nnc(C3CC3)n2C)c1 was read as TRPV1 agonist inactive, uPA surface inh inactive, VP16 counter inactive, TRPV1 potentiator inactive and RORg inh inactive.

Bioassay records: PubChem, National Center for Advancing Translational Sciences (NCATS)
